From PubChem BioAssay
JMJD2A Tudor: inhibitors of human JMJD2A Tudor domain. O75164. AlphaScreen JMJD2A-Tudor / H3K4me3 peptide binding. Potency, µM (series often up to 114 µM), without a hit: top-dose activity change, negative = inhibition, usual class: inhibitors. actives 4.4% (n = 390,000). AID 504339; further: potency means the concentration at half of the fitted maximal effect; on the % scale 0 is the no-effect control and ±100 the full control effect; nearly all actives have a fitted effect of over 50% in size
Target sequence (O75164 whole entry, looked up, the tested form may be a part): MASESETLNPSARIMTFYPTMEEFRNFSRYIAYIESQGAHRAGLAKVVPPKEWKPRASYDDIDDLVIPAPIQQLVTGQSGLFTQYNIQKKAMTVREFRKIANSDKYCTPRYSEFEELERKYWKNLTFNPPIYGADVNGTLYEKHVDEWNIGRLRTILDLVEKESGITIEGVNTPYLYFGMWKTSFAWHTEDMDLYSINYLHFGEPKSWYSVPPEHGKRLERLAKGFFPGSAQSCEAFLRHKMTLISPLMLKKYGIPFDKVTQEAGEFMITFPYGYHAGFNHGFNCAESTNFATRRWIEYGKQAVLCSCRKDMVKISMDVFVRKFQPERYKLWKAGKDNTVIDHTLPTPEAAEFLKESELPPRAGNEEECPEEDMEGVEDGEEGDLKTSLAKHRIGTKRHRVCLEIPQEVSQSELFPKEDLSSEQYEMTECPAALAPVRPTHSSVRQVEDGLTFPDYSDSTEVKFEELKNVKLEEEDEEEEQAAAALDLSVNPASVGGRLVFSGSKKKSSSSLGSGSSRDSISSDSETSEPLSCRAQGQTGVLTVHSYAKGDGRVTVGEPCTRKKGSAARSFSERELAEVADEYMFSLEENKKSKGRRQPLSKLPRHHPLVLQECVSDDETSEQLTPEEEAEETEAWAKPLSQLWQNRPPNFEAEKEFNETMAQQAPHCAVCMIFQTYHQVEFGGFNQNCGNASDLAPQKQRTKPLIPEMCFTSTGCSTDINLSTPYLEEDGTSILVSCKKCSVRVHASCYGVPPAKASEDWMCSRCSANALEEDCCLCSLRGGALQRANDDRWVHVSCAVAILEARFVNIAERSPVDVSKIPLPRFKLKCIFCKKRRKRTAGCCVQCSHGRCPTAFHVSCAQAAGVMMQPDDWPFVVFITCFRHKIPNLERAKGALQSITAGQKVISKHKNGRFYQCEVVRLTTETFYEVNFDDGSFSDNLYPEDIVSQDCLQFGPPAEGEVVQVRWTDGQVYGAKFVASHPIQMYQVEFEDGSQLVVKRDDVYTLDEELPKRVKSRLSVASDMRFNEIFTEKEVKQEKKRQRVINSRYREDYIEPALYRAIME
HP1b chromo inh: HP1-beta chromodomain-methylated histone interaction inhibition; AlphaScreen HP1-beta / biotin-H3K9me3 peptide binding; Potency, µM (doses to about 114 µM), inactives show top-dose activity change, negative = inhibition, most hits filed as inhibitors; actives 0.56% (n = 390,000); further: potency means the concentration at half of the fitted maximal effect; nearly all actives have a fitted effect of over 70% in size
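Compound inhibition of the preformed complex between 50 nM HP1-beta and 50 nM biotinylated H3K9me3 peptide was read by AlphaScreen. Buffer was PBS pH 7.4 with 0.01% Tween-20. Incubations ran 30 min at room temperature, with 10 ug/mL donor/acceptor beads.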
PLK1 PBD inh: blocks phosphopeptide binding to human PLK1 polo-box domain; P53350; actives 2.8% (n = 360,000); Plk1 PBD binding of FITC phosphopeptide, fluorescence polarization; Potency, µM, for inactives: max response, negative = inhibition, most hits filed as inhibitors; further: potency means the concentration at half of the fitted maximal effect; series mostly up to about 57 µM; on the % scale 0 is the no-effect control and ±100 the full control effect; nearly all actives have a fitted effect of over 65% in size
KAT2A inh: blocks human GCN5L2 histone acetyltransferase; Potency, µM (series often up to 58.9 µM), for the others: at the top dose activity change, negative = inhibition, hits mostly inhibitors; Q92830; actives 0.21% (n = 390,000); GCN5L2 HAT assay, ThioGlo1 CoA-SH fluorescence; further: potency means the concentration at half of the fitted maximal effect; on the % scale 0 is the no-effect control and ±100 the full control effect
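GCN5L2 (20nM final) in 50mM HEPES, 0.1mM EDTA pH 7.5, 0.01% Tween-20 was preincubated 15 min at room temperature with compound, then given ThioGlo1 (50uM), H3(1-25) peptide (75uM) and acetyl-CoA (70uM); CoA-thiol fluorescence (Ex340/Em540) was read at 0 and 20 min.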
PI5P4K alpha inh: blocks human PI5P4K alpha kinase activity | P48426 | PI5P4Kalpha enzyme, ADP-Glo luminescence, 60 min; stronger effect = lower value | max response, % | actives 1.2% (n = 330,000); active means max response of -50% or lower; inconclusive means between -30% and -50%; inactive means -30% or higher; further: value at the top dose of about 77 µM; on the % scale 0 is the no-effect control and ±100 the full control effect
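PI5P4Kalpha ADP-Glo assay; 5 microM ATP final; 60 min RT reaction; HEPES pH 7.4/EGTA/CHAPS, 5% DMSO; controls lacking substrate or enzyme; luminescent end-point.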
BAZ2B block: blocks human BAZ2B. Q9UIF8. AlphaScreen BAZ2B-H3K14Ac peptide displacement. Potency, µM (top dose mostly 114 µM), for inactives: top-dose activity change, negative = inhibition, hits mostly inhibitors. actives 4.4% (n = 360,000). AID 504333; further: potency means the concentration at half of the fitted maximal effect; on the % scale 0 is the no-effect control and ±100 the full control effect; nearly all actives have a fitted effect of over 60% in size
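Compounds, titrated to a top concentration of 110 uM, were incubated 30 min at room temperature with preformed BAZ2B/acetyl-K14 H3 peptide complex (50 nM each). Proximity signal was measured by AlphaScreen after 20 min with beads.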
Active calls of the source: *; u = inconclusive; x = no result shown; [ ] = another dose, or the depositor's remark. A selection: hits, their analogues and other compounds. The true share with any hit is near 7%. Unless noted, the call rests on the fitted dose curve; in most records, active means well fitted curve in the direction sought with a large enough effect; inconclusive means small, poorly fitted or top-dose-only effect, or another doubt; inactive means no such curve, though single readings can be large; an effect the other way counts as inactive or inconclusive.

SMILES	JMJD2A Tudor	HP1b chromo inh	PLK1 PBD inh	KAT2A inh	PI5P4K alpha inh	BAZ2B block
O=C(NN1C(=O)/C(=C/c2ccc(O)cc2)SC1=S)c1cccc(O)c1	u	-14.9%	72.8%	-6.0%	-0.3	u
c1csc(-c2nc3nc4ccccc4nc3n2Cc2ccc3c(c2)OCO3)c1	9.2%[11.4 µM]	11.3%	26.7µM*	-19.9%	-12.2	9.0%
COc1cc(C(=O)Nc2nnc(S(=O)(=O)N(C)c3ccccc3)s2)cc(OC)c1OC	-3.9%	24.5%	x	-2.2%	x	-17.8%
CCC(C(=O)OCC(=O)Nc1ccc(Cl)c(S(=O)(=O)N(C)C)c1)c1ccccc1 (configuration not stated)	-26.6%	31.3%	-7.3%	-9.2%	13.1	-30.1%
Cc1[nH]n(-c2ccccc2)c(=O)c1N=Nc1ccccc1C(=O)O	u	-6.5%	-29.3%	-26.1%	-29.3	u
Cn1cccc1/C=N/n1c(-c2ccc(Cl)cc2Cl)n[nH]c1=S	79.4µM*	-12.8%	-17.6%	-9.2%	-15.6	44.7µM*
Cc1cc(NC(=O)c2ccccc2F)ccc1-c1nc2ccccc2s1	-3.3%	15.5%	x	-8.5%	x	2.3%
COc1ccc(-c2c3c(=O)n(C)c(=O)n(C)c3cn2-c2ccc(O)cc2)cc1	-32.4%	u	-20.3%	-12.2%	-3.6	79.4µM*
CCOC(=O)C1=C(CC)OC(N)=C(C#N)C1c1cccs1 (configuration not stated)	-16.3%	21.0%	-9.5%	-5.8%	x	-23.8%
O=C1C2C3C=CC(CNS(=O)(=O)c4ccccc4[N+](=O)[O-])(O3)C2C(=O)N1c1ccccc1 (configuration not stated)	u	u	67µM*	-7.1%	-14.3	-17.7%
C[C@@H](C(=O)Nc1nc(-c2ccccn2)cs1)N1C(=O)C2CCCCC2C1=O (some centres not stated)	50.1µM*	u	16.8µM*	u	-56.4*	8.91µM*
CCN(CC)S(=O)(=O)c1ccc(-c2cn3cc(Cl)ccc3n2)cc1	u	16.2%	11.9µM*	-8.0%	-15.3	-20.9%
COC(=O)c1cc(OC)c(OC)cc1NC(=O)CN1C(=O)c2ccccc2C1=O	u	26.5%	-3.4%	-2.9%	x	u
COc1ccc(/C=C2\SC(=O)N(CC(=O)Nc3ccc(O)cc3)C2=O)cc1OC	-3.5%	11.2%	-4.8%	0.0%	-15.6	5.8%
COC(=O)[C@H]1[C@H]2C[C@@H]3c4[nH]c5cc(OC)ccc5c4CCN3C[C@H]2C[C@@H](OC(=O)c2cc(OC)c(OC)c(OC)c2)[C@@H]1OC	56.2µM*	u	-6.2%	u	-7.6	28.2µM*
COc1cccc(NC(=O)C2CCN(C(=O)N3CC(C)Oc4ccccc43)CC2)c1 (configuration not stated)	-12.2%	61.2%	x	-2.5%	x	-10.3%
O=C(CN1C(=O)N/C(=C\c2cccn2-c2cccc(C(=O)O)c2)C1=O)Nc1ccccc1F	-17.8%	x	x	x	x	x
COc1cc(OC)c(OC)cc1/C=N/n1c(-c2n[nH]c3c2CCC3)n[nH]c1=S	3.16µM*	-25.8%	u	-10.3%	-11.0	-22.4%
NS(=O)(=O)c1ccc(CCNC(=O)c2cccc3ccccc23)cc1	-13.0%	40.1%	-4.9%	-3.8%	0.4	0.4%
NC(=O)c1cccc2ccccc12	-6.3%	27.4%	-11.6%	-2.2%	3.7	3.8%
CC(C)C[C@@H](C(=O)NC1CCN(Cc2ccccc2)CC1)N1C(=O)N2CCc3c([nH]c4ccccc34)[C@@]2(C)C1=O	39.8µM*	u	-4.1%	-10.6%	5.7	u
Cc1ccc(C)c(NC(=O)C(=O)NCCc2csc3nc(-c4ccccc4C)nn23)c1	-21.4%	9.6%[57 µM]	x	-19.0%	x	-7.3%
Cc1oc(-c2ccc(-c3ccccc3)cc2)nc1CN(CCO)C(C)C	-35.6%	20.8%	-14.7%	-3.3%	10.9	-37.4%
Cc1ccc(C(=O)/C=C/c2ccc(-c3ccc(C)cc3)o2)cc1	79.4µM*	-24.6%	-23.8%	-6.5%	-24.0	-34.2%
O=C(CSc1oc(-c2ccco2)nc1S(=O)(=O)c1ccc(Cl)cc1)c1ccc(Cl)cc1	u	-7.5%	x	-17.4%	x	u
SMILES	JMJD2A Tudor	HP1b chromo inh	PLK1 PBD inh	KAT2A inh	PI5P4K alpha inh	BAZ2B block
COc1cc(OC)c(CNC2CCCCCC2)cc1Br	10µM*	-12.3%	-2.5%	-2.5%	-8.4	u
CCCCn1c(N)c(N(C)C(=O)c2cccc(-n3cnnn3)c2)c(=O)[nH]c1=O	-10.1%	32.9%	-6.2%	-0.2%	-3.4	x
COc1cc2nc(N3CCN(c4cc(C)ccc4C)CC3)nc(N)c2cc1OC	u	-14.7%	0.7%	-3.6%	u	50.1µM*
CCOC(=O)C(=CNc1nc(-c2ccc3ccccc3c2)cs1)C(=O)OCC	50.8%	136.7%	-5.5%	-9.6%	21.2	20.6%
COc1cc2c(cc1OC)C1=C(C#N)CN(CC(=O)O)CN1CC2	22.4µM*	-24.1%	-19.5%	-15.1%	0.4	79.4µM*
CCC(=O)Nc1ccccc1Oc1ccccc1	56.2µM*	u	23.8µM*	-1.1%	-1.7	10.0%
CCOC(=O)c1ccoc1CSCc1ccc(C(=O)OC)o1	-26.7%[11.4 µM]	-22.3%	26.7µM*	2.9%	-23.4	-34.9%
Cc1ccc(C2=NNC(c3cccc(F)c3)S2)cc1 (configuration not stated)	-12.3%	39.1%	u	-4.6%	4.2	-28.2%
Cc1cccc(OCCCSc2nc(-c3ccc(C(C)(C)C)cc3)nc3cc(=O)[nH]n23)c1C	25.1µM*	1.3%	x	u	x	56.2µM*
O=C(O)c1cccc(-n2cccc2/C=C2/NC(=O)N(Cc3ccccc3F)C2=O)c1	-16.5%[11.4 µM]	-25.7%	-23.3%	-9.1%	-5.7	50.1µM*
O=C(Nc1ccc(-c2nnn(CC(=O)N3CCN(C(=O)c4ccco4)CC3)n2)cc1)c1ccc(F)cc1	-5.1%[11.4 µM]	54.0%	-6.4%	u	4.3	79.4µM*
CC(=O)N(C(C)=O)c1nc(-c2ccccc2)cn1/N=C/c1cccc([N+](=O)[O-])c1	-6.6%	3.6%	-9.0%	2.8%	0.3	-2.3%
Cc1cc(Br)ccc1NC(=O)CN(C)C(=O)c1ccccc1OCc1c(C)noc1C	x	x	-3.5%	x	4.2	x
COc1ccc(-n2nc(C(=O)NCC(=O)NC(C)C)c3ccccc3c2=O)cc1Cl	-1.7%	43.9%	-10.9%	7.08µM*	2.3	-0.4%
COc1cc(/C=C/c2nc(C#N)c(N3CCC(C)CC3)o2)cc(OC)c1OC	-14.5%	0.6%	x	-17.3%	x	u
CCOc1ccc(-n2cc(-c3ccccc3)c3c(NC4CCCC4)ncnc32)cc1	-27.2%	32.6%	x	-3.9%	x	u
COc1cccc(NC(=O)CCNC(=O)Cn2cnc3ccccc3c2=O)c1	-13.4%	3.7%	x	-7.5%	x	-16.2%
CCN1c2ccccc2N(C)C1(C)c1ccccc1 (configuration not stated)	8.91µM*	31.6µM*	1.68µM*	1.6%	-14.0	28.2µM*
C=CCn1c(-c2ccccc2)c[nH]c1=S	7.94µM*	u	-12.8%	-10.3%	x	-33.8%
Cc1cccc(/C=N/NC(=O)c2cc3c(s2)-c2ccccc2CC3)c1	-4.8%[11.4 µM]	9.6%	21.2µM*	u	2.9	58.6%
CCn1c(-c2cccnc2)n[nH]c1=S	22.4µM*	14.2%	-4.7%	-13.0%	x	u
